Here are results for seven compounds from PubChem BioAssay (EPA / NIEHS).

As a reminder, the AC50 is the concentration at which the activity in the assay is half-maximal.

Activity calls are given as the source filed them. How the source made its calls: active means hit-call score of the fitted dose curve at least 0.9, where 1 is the maximum; inactive means score below 0.9.

A short description of assay [1]: ATG_CRE_CIS: Attagene CIS-FACTORIAL HepG2 Assay for human cAMP Responsive Element (CRE) binding protein 3 (AID 2282926). As to conditions: HepG2 CRE cis-reporter, Attagene multiplexed mRNA; actives raise or lower the signal. The method, boiled down: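 HepG2 cells transiently transfected with a multiplexed reporter library (CRE-driven unit among them) were dosed for 24 h. Reporter mRNA was quantified by RT-PCR, fluorescent labelling, HpaI digestion and capillary electrophoresis, with bidirectional fitting against DMSO baseline.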

In assay [2] the target is CCAAT/enhancer-binding protein beta (Homo sapiens) (UniProt P17676). Kind of assay: ATG_C_EBP_CIS: Attagene CIS-FACTORIAL HepG2 Assay for human CCAAT/Enhancer Binding Protein (C/EBP) beta (AID 2282927). As to conditions: HepG2 Attagene cis-factorial transcription factor reporter; actives raise or lower the signal. The essentials:
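HepG2, transient MRTU transfection, 24 h treatment. RT-PCR plus CE fluorescence; DMSO negative control, bidirectional fit.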

A short description of assay [3]: ATG_CMV_CIS: Attagene CIS-FACTORIAL HepG2 Assay for human CMV (Internal Marker) (AID 2282928).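 Further: endpoint acts as a background internal control marker rather than a target.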 As to conditions: HepG2 CMV promoter reporter, transcription factor profiling; actives raise or lower the signal. The method, boiled down: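 HepG2 cells transiently transfected with multiple cis-regulated reporter units; 24 h compound exposure. Reporter mRNA quantified by RT-PCR, 6-FAM primer-extension labeling, HpaI digestion and capillary electrophoresis; bidirectional fitting against DMSO baseline.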

Assay [4] in a line: ATG_DR4_LXR_CIS: Attagene CIS-FACTORIAL HepG2 Assay for human Liver X Receptor (LXR), DR4 submotif (AID 2282929). Particulars: HepG2 Attagene DR4 cis-reporter, mRNA transcription; actives raise or lower the signal. The method, boiled down: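 HepG2 cells transiently transfected with cis-promoter-driven multiplexed reporter units (DR4 element) were dosed for 24 h. Reporter mRNA was quantified by RT-PCR, fluorescent primer extension, HpaI digestion and capillary electrophoresis; bidirectional fitting versus DMSO baseline.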

Assay [5] has as its target Aryl hydrocarbon receptor (Homo sapiens) (UniProt P35869). Kind of assay: ATG_Ahr_CIS: Attagene CIS-FACTORIAL HepG2 Assay for human Aryl Hydrocarbon Receptor (Ahr) (AID 2282930). As to conditions: HepG2 AhR cis-factorial reporter transcription; actives raise or lower the signal. The essentials: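 Endogenous factor activity is tracked through cis-promoter reporter units transfected into HepG2 cells. Transcript levels at 24 h are read by fluorescent RT-PCR and capillary electrophoresis, with activity in either direction scored relative to DMSO.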

Assay [6] is described as follows: ATG_AP_1_CIS: Attagene CIS-FACTORIAL HepG2 Assay for human Activator Protein 1 (AP-1) (AID 2282931). As to conditions: HepG2 Attagene cis-factorial AP-1 reporter mRNA; actives raise or lower the signal. The essentials:
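HepG2 cells transiently transfected with cis-element-driven multiplex reporter units; 24 h compound exposure. Reporter mRNA quantified by RT-PCR, FAM-labelled fragments resolved by capillary electrophoresis; bidirectional fit versus DMSO baseline.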

Assay [7] in a line: ATG_AP_2_CIS: Attagene CIS-FACTORIAL HepG2 Assay for human Activator Protein 2 (AP-2) (AID 2282932). Particulars: HepG2 AP-2 cis-reporter, Attagene transcription factor profiling; actives raise or lower the signal. The essentials:
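Multiplexed mRNA reporter assay in HepG2: cis-regulated units report endogenous factor activity after 24 h treatment. Fluorescence from capillary electrophoresis of RT-PCR products gives the signal, with DMSO as baseline.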

The nature of assay [8]: ATG_BRE_CIS: Attagene CIS-FACTORIAL HepG2 Assay for human Bone Morphogenetic Protein (BMP) Response Element (BRE) (AID 2282933). As to conditions: HepG2 BMP response element reporter, Attagene transcription factor profiling; actives raise or lower the signal. The essentials: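 Endogenous transcription factor activity at a BMP response element was monitored in transfected HepG2 cells 24 h after dosing. Fluorescent RT-PCR products were resolved by capillary electrophoresis, and activity was fitted in both directions versus DMSO.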

Assay [9] deals with Retinoic acid receptor alpha (Homo sapiens) (UniProt P10276). Kind of assay: ATG_DR5_RAR_CIS: Attagene CIS-FACTORIAL HepG2 Assay for human Retinoic Acid Receptor Alpha (RARE), DR5 submotif (AID 2282934). Particulars: HepG2 Attagene cis-factorial RARE DR5 reporter, mRNA; actives raise or lower the signal. The method, boiled down: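 After 24 h of chemical exposure, transiently transfected HepG2 cells were lysed for total RNA; the DR5-regulated reporter transcript was quantified via RT-PCR and capillary electrophoresis, with activity fitted bidirectionally against DMSO.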
Retinoic acid receptor alpha (Homo sapiens), sequence (P10276 whole entry, looked up): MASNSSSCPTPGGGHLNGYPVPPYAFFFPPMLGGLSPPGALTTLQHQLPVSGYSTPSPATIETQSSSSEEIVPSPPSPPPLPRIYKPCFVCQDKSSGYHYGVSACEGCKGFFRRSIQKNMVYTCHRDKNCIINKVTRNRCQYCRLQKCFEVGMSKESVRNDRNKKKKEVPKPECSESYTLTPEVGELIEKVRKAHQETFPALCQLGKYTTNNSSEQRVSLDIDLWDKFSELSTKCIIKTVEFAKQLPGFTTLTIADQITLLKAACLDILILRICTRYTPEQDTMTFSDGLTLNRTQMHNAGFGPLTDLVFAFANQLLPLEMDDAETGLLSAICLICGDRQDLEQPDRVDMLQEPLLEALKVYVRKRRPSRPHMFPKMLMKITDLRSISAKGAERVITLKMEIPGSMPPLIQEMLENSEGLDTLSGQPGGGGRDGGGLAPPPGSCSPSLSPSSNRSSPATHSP

Assay [10] has as its target Transcription factor E2F1 (Homo sapiens) (UniProt Q01094). Description: ATG_E2F_CIS: Attagene CIS-FACTORIAL HepG2 Assay for human E2F Transcription Factor 1 (AID 2282935). As to conditions: HepG2 Attagene cis-reporter, E2F reporter RNA transcripts; actives raise or lower the signal. The method, boiled down:
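Measures reporter transcript levels via RT-PCR with capillary electrophoresis detection in HepG2 cells harboring cis-regulated reporter units; 24 h post-dose; bidirectional curve fitting with DMSO as baseline.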

Assay [11] is described as follows: ATG_E_Box_CIS: Attagene CIS-FACTORIAL HepG2 Assay for human Enhancer Box (E-box) (AID 2282936). Particulars: HepG2 E-box cis-reporter transcription, actives raise or lower the signal. The essentials: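 First, HepG2 cells receive multiple cis-regulated reporter constructs by transient transfection. Next, chemicals are applied for 24 h. Finally, reporter mRNA is quantified via RT-PCR and capillary electrophoresis, with DMSO as baseline.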

Assay [12] can be described thus: ATG_M_61_CIS: Attagene CIS-FACTORIAL HepG2 Assay for M61 Transcription Factor (Internal Marker) (AID 2282937). As to conditions: HepG2 Attagene CIS-FACTORIAL M61 internal marker reporter; actives raise or lower the signal. The method, boiled down:
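HepG2 cells transiently transfected with cis-element-driven multiple reporter transcription units, dosed for 24 h. Reporter mRNA measured by RT-PCR, 6-FAM primer-extension labelling, HpaI digestion and capillary electrophoresis; bidirectional fit versus DMSO baseline.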

The nature of assay [13]: ATG_EGR_CIS: Attagene CIS-FACTORIAL HepG2 Assay for human Early Growth Response 1 (EGR1) (AID 2282938). As to conditions: HepG2 Attagene CIS-FACTORIAL EGR reporter mRNA; actives raise or lower the signal. The essentials:
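HepG2 cells transiently transfected with cis-promoter-driven multiplexed reporter transcription units; reporter mRNA measured 24 h after compound dosing by RT-PCR, 6-FAM primer extension, HpaI digestion and capillary electrophoresis. Bidirectional fit versus DMSO baseline.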

Assay [14] can be described thus: ATG_M_19_CIS: Attagene CIS-FACTORIAL HepG2 Assay for M19 Transcription Factor (Internal Marker) (AID 2282939). As to conditions: HepG2 Attagene CIS-FACTORIAL M19 internal marker reporter; actives raise or lower the signal. The method, boiled down: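 Background-control endpoint from a multiplexed HepG2 reporter panel. Cells carrying cis-regulated reporter constructs are treated 24 h, then reporter transcripts are amplified, fluorescently labelled and sized by capillary electrophoresis. DMSO defines baseline.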

The nature of assay [15]: ATG_ERE_CIS: Attagene CIS-FACTORIAL HepG2 Assay for Estrogen Response Element (ERE) (AID 2282940). Particulars: HepG2 ERE cis-reporter, Attagene RNA transcript; actives raise or lower the signal. The essentials: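 Cells used were human hepatoma HepG2, transfected with multiple reporter transcription units under cis-regulatory promoters. Reporter mRNA, read 24 h post-dosing via fluorescent RT-PCR products on capillary electrophoresis, was fitted bidirectionally relative to DMSO.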

Assay [16] in a line: ATG_Ets_CIS: Attagene CIS-FACTORIAL HepG2 Assay for human Erythroblast Transformation Specific (ETS) (AID 2282941). Particulars: HepG2 ETS cis-reporter transcription, actives raise or lower the signal. The method, boiled down:
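HepG2 cells transiently transfected with cis-promoter reporter transcription units were dosed for 24 h; reporter mRNA was measured by RT-PCR, 6-FAM primer extension, HpaI digestion and capillary electrophoresis, with bidirectional fitting against DMSO baseline.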

In assay [17] the target is Hepatocyte nuclear factor 3-beta (Homo sapiens) (UniProt Q9Y261). Kind of assay: ATG_FoxA2_CIS: Attagene CIS-FACTORIAL HepG2 Assay for human Forkhead box A2 (FOXA2) (AID 2282942). Particulars: HepG2 cis-reporter transcription factor activity, 24 h; actives raise or lower the signal. The essentials: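 HepG2 cells transiently transfected with multiple cis-regulated reporter transcription units, dosed for 24 h. Reporter mRNA measured by RT-PCR, 6-FAM labelling, HpaI digestion and capillary electrophoresis; bidirectional fitting against DMSO baseline.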
Hepatocyte nuclear factor 3-beta (Homo sapiens), sequence (Q9Y261 whole entry, looked up): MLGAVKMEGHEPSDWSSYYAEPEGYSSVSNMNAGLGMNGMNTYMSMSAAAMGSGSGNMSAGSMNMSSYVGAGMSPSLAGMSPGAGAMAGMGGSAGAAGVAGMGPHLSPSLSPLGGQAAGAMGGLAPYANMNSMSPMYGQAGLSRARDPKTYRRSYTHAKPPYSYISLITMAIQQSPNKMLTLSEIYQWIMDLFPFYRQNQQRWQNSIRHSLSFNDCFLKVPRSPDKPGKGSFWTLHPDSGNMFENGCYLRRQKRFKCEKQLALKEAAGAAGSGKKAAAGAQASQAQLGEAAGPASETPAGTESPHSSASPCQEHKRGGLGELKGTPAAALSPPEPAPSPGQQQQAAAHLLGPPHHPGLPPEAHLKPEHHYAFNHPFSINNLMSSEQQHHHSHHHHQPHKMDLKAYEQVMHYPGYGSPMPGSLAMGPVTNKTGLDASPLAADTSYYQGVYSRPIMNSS

A short description of assay [18]: ATG_FoxO_CIS: Attagene CIS-FACTORIAL HepG2 Assay for human Forkhead box O (FoxO) (AID 2282943). As to conditions: HepG2 Attagene cis-reporter, FoxO element, mRNA; actives raise or lower the signal. The essentials:
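Transfected HepG2 reporter cells exposed to test chemical for 24 h; reporter RNA measured by reverse transcription, PCR and fluorescent capillary electrophoresis; curves fitted for increases and decreases against DMSO.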

Assay [19] can be described thus: ATG_GATA_CIS: Attagene CIS-FACTORIAL HepG2 Assay for human GATA Binding Protein (AID 2282944). Particulars: HepG2 GATA cis-element reporter, Attagene multiplex mRNA; actives raise or lower the signal. The essentials:
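Endogenous transcription factor activity was captured through cis-promoter-driven reporters in transfected HepG2 cells. After 24 h exposure, reporter transcripts were quantified by RT-PCR with fluorescent capillary electrophoresis, and responses fitted both directions against DMSO.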

Assay [20] can be described thus: ATG_GLI_CIS: Attagene CIS-FACTORIAL HepG2 Assay for human Zinc Finger Protein GLI1 (AID 2282945). As to conditions: HepG2, Attagene cis-factorial reporter mRNA, GLI element; actives raise or lower the signal. The essentials:
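Transiently transfected HepG2 cells report endogenous transcription factor activity via cis-element-driven reporter units. After 24 h compound exposure, reporter mRNA was measured by RT-PCR with capillary electrophoresis; bidirectional fitting against DMSO baseline.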

CCAAT/enhancer-binding protein beta (Homo sapiens), sequence (P17676 whole entry, looked up): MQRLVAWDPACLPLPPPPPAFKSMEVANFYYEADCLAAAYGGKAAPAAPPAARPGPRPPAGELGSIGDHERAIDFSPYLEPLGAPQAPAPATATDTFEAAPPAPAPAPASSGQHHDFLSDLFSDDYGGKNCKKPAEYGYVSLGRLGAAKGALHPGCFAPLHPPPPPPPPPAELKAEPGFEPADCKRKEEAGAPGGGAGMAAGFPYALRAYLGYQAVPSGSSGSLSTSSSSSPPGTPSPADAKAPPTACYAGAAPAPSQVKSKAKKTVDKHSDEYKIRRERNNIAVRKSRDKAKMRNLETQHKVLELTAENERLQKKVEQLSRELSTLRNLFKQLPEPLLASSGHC
Aryl hydrocarbon receptor (Homo sapiens), sequence (P35869 whole entry, looked up): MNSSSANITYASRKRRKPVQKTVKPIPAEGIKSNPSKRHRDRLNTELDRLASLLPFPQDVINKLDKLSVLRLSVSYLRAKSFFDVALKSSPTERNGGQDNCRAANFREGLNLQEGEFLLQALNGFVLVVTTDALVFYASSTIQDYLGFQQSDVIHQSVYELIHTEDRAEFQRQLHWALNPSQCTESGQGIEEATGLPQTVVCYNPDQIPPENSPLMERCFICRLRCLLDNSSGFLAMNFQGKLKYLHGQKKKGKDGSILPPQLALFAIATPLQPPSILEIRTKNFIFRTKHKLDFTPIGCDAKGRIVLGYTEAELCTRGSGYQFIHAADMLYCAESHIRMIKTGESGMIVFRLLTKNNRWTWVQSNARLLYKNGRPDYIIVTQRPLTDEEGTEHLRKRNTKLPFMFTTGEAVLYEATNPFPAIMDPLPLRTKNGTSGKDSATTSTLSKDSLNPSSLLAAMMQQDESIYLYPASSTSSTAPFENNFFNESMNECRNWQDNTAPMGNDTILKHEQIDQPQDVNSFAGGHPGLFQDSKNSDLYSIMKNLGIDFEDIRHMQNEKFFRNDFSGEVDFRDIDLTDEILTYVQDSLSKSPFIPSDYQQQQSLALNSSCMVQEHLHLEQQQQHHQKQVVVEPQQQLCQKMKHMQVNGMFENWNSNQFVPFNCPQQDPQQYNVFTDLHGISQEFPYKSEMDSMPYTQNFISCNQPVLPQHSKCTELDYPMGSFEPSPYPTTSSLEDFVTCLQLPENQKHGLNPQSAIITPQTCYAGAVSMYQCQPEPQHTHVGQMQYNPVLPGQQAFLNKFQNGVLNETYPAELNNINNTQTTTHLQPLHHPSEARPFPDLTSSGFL
Transcription factor E2F1 (Homo sapiens), sequence (Q01094 whole entry, looked up): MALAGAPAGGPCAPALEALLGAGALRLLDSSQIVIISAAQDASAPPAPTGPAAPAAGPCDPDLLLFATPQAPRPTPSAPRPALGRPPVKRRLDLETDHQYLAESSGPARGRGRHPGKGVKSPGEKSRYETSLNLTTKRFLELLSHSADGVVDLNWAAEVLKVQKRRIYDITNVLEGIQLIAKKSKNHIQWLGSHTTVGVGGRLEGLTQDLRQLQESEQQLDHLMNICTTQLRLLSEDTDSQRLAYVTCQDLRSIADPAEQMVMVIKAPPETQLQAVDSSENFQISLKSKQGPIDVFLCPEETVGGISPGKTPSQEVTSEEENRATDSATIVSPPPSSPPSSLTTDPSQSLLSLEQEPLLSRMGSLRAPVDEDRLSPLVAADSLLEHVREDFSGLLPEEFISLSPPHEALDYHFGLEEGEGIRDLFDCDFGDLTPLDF

Take `Cc1oncc1C(=O)Nc1ccc(C(F)(F)F)cc1`: the compound was classed as inactive in assay [1], in assay [2], in assay [3], in assay [4], in [7] and in assay [9]. Also, the compound was classed as inactive in assay [10], in assay [11], in assay [12], in assay [13], in assay [14] and in assay [16]. Further, the call in assay [17], in [18], in assay [19] and in [20] was inactive. Besides, the AC50 in assay [5] is 8.59 µM (active); in assay [6], 100 µM (active); in assay [8], 127 µM (active); in assay [15], 25.7 µM (active).

In the case of `OCCCS`, the result in assay [1], in assay [2], in [3], in [4], in assay [5] and in assay [6] was inactive. For the same compound, the outcome in assay [7], in [8], in assay [9], in assay [10], in assay [11] and in assay [12] was inactive. Further, the compound was called inactive in assay [13], in assay [14], in [15], in [16], in assay [17] and in [18]. Also, the call in assay [19] and in [20] was inactive.

Turning to `CCCCOCCOC(=O)COc1nc(Cl)c(Cl)cc1Cl`, the compound was called inactive in [1], in [2], in [3], in assay [4], in assay [5] and in [6]. For the same compound, the outcome in assay [7], in [8], in assay [9], in assay [10], in [11] and in [12] was inactive. Besides, the compound was classed as inactive in assay [13], in assay [14], in [16], in assay [17], in assay [18] and in assay [19]. The outcome in [20] was inactive. The half-maximal activity concentration (AC50) in assay [15] is 26.2 µM (active).

As to `CCCCC(CC)COCC1CO1` (stereo not given), the compound was classed as inactive in [1], in [2], in [3], in assay [4], in assay [5] and in [6]. Moreover, the outcome in assay [7], in [8], in [9], in assay [10], in assay [11] and in [12] was inactive. The compound was called inactive in [13], in assay [14], in [15], in assay [16], in assay [17] and in assay [18]. Also, the compound was classed as inactive in assay [19] and in assay [20].

As for `COC(=O)/C=C/C(C)=C\C=C\C(C)=C\C=C\C=C(C)\C=C\C=C(C)\C=C\C(=O)O`, the compound was classed as inactive in assay [1], in [2], in [3], in [4], in [5] and in [6]. Moreover, the compound was called inactive in assay [7], in assay [8], in assay [9], in assay [10], in [11] and in assay [12]. The compound was classed as inactive in [13], in [14], in assay [15], in assay [16], in assay [17] and in assay [18]. The compound was classed as inactive in [19] and in assay [20].

With `Cc1cccc(N)n1`, the compound was classed as inactive in assay [1], in assay [2], in assay [3], in [4], in assay [5] and in assay [6]. For the same compound, the compound was classed as inactive in assay [7], in assay [8], in [9], in [10], in [11] and in assay [12]. For the same compound, the compound was called inactive in [13], in assay [14], in assay [15], in assay [16], in assay [17] and in assay [18]. Moreover, the compound was classed as inactive in [19] and in assay [20].

For the compound `CCCCCCCC[N+](C)(CCCCCCCC)CCCCCCCC`, the outcome in [1], in [2], in assay [3], in [4], in [5] and in [6] was inactive. In addition, the outcome in assay [7], in assay [8], in assay [9], in assay [10], in assay [11] and in assay [12] was inactive. For the same compound, the call in [13], in assay [14], in assay [15], in [16], in assay [17] and in assay [18] was inactive. In addition, the compound was called inactive in [19] and in assay [20].
